Screens (PubChem BioAssay)
Most compounds without a hit are left out; they make up all but 3.3% or so of the library.
TPT1 inhibitor: inhibitors of Candida albicans tRNA 2'-phosphotransferase TPT1; 300,000 tested, 0.81% active; recombinant caTPT1, FP RNA substrate dephosphorylation; inhibition, % at 5 µM;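 active = inhibition above the mean of all tested compounds plus 3 SD, set per screening campaign, cut at about 24% in these data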;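 note: plate controls were DMSO alone for no effect and ferristatin control at 100 nM for full effect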
Fh CTSL1 inh: blocks F. hepatica cathepsin L1 in PFM18AAP counter-screen; recombinant F. hepatica cathepsin L1, Z-Leu-Arg-MCA fluorescence; inhibition, % at 5.96 µM; 300,000 tested, 0.49% active; AID 1906;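 active = inhibition above the mean of all tested compounds plus 3 SD, set per screening campaign, cut at about 17% in these data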;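 note: 0% = plate median of test compound wells and 100% = 1 µM Z-Phe-Ala-diazomethylketone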
CendR NRP1 mod: modulators of CendR peptide binding to human neuropilin-1; FAM-RPARPAR peptide binding to NRP-1, fluorescence polarization; inhibition, % at 25 µM; O14786; AID 602438; 360,000 tested, 0.85% active;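 active = inhibition or corrected inhibition above about 18%, plus a signal ratio from 0.5 to 1.5, limit read from the data, passing the limit was not always enough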
Target sequence (O14786 whole entry, looked up): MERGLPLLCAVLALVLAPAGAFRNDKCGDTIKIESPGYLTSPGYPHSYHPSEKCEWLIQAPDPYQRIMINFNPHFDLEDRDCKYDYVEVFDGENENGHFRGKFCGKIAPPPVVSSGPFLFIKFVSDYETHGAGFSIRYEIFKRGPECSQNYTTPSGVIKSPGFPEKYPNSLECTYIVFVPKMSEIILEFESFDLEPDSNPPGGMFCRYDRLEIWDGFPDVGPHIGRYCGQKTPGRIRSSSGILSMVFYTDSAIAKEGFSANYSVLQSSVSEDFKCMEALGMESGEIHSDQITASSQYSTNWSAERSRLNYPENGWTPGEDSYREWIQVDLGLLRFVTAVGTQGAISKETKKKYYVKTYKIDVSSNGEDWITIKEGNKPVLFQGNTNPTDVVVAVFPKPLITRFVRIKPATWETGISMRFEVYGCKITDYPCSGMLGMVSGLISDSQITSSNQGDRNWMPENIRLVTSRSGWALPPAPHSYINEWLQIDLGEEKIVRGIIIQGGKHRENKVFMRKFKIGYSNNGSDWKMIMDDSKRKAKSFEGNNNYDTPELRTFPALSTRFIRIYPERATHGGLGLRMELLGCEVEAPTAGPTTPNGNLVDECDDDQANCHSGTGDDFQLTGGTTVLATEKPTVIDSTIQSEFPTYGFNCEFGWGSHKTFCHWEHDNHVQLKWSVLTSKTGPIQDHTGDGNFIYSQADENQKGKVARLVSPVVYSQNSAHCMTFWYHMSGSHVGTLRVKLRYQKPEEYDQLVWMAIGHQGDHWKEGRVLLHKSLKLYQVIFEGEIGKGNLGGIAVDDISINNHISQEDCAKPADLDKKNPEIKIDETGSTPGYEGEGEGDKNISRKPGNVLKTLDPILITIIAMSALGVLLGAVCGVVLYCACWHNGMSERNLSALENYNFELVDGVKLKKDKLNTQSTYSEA
PHOSPHO1 block: blocks human PHOSPHO1 phosphatase activity | Q8TCT1 | recombinant PHOSPHO1, absorbance phosphatase assay | inhibition, % at 13.3 µM | 290,000 tested, 1.1% active; in the data active = inhibition above about 60%
HNF4A DNA FP: change in binding of human HNF4 alpha to DNA. 360,000 tested, 0.3% active. activity change, % at 10 µM. HNF4a-FITC DNA binding, fluorescence polarization, 1 h. P41235; in the data active = activity change above about 30%, passing the limit was not always enough
Rpn11 block: Rpn11 (human) deubiquitinase inhibition; human 26S proteasome, Ub4-pepOG fluorescence polarization; 20S core pre-blocked with epoxomicin; 360,000 tested, 0.59% active; inhibition, % at 20 µM; O00487;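 active = inhibition at 20 µM, scaled to each plate's controls, above about 33%, limit read from the data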
* = called active by the depositor; x = not tested or not shown.

SMILES | TPT1 inhibitor | Fh CTSL1 inh | CendR NRP1 mod | PHOSPHO1 block | HNF4A DNA FP | Rpn11 block
O=C(Nc1ncc(Cc2cccc([N+](=O)[O-])c2)s1)c1ccco1 | -2 | 2 | 3 | 60* | 5 | -9
O=C(NCCC(=O)N(Cc1ccco1)Cc1cccs1)c1ccc(Br)cc1 | x | x | 5 | x | 2 | -4
Cc1ccc(-c2ccc(CN3C(C(C)C)C(=O)N(Cc4cn(CCC5OCCO5)nn4)CCS3(=O)=O)cc2)c(C)c1 (centres undefined) | x | x | -1 | x | 1 | 11
CCN(Cc1ccccc1)C(=O)c1cc(S(=O)(=O)N2CCOCC2)cn1C | 2 | 0 | 8 | 7 | -1 | 15
CC(C)(C)NS(=O)(=O)c1ccc(CCC(=O)NCc2ccccn2)cc1 | -1 | 13 | 7 | x | 0 | -6
O=C(Cc1ccccc1)c1ccc(O)cc1 | x | x | 10 | x | 0 | -2
CCCCC1CCC(C(=O)NC2CCS(=O)(=O)C2)CC1 (centres undefined) | -1 | -1 | 38* | -8 | 5 | 1
COc1ccc(C(=O)NC(NC(=O)c2ccc(OC)c(OC)c2)c2ccccc2F)cc1OC | -2 | 11 | 3 | 10 | 45* | -8
Cc1ccc(NC(=O)CSc2nncn2N)cc1C | -4 | 3 | -6 | x | 5 | 4
CCSC1=N/C(=C\c2cccc(F)c2)C(=O)S1 | 2 | 4 | -6 | -5 | 2 | -7
CC1(C(=O)NS(=O)(=O)c2cccc(C#N)c2)CCN1C(=O)c1ccccc1 (centres undefined) | x | x | -2 | x | -3 | -10
COc1ccc(/C=C/C(=O)NCCSCc2ccco2)cc1 | 5 | 0 | -12 | -12 | -1 | 1
CCOc1ccc2nc(N3CCC(C(=O)NC4CCCCC4)CC3)sc2c1 | -2 | -1 | -23 | 65* | 2 | 1
CCN(CC)c1ccc(NC(=O)COC(=O)CCC(=O)c2ccc(F)cc2)cc1 | -6 | -26 | 2 | 85* | 5 | 0
NC(Cc1ccc(F)cc1)c1csc(Nc2cc(Oc3ccccc3)ncn2)n1 (centres undefined) | x | x | -12 | x | 3 | 12
O=C(N/N=C/c1cccnc1)c1cccc(S(=O)(=O)Nc2cccc(Cl)c2)c1 | 2 | 3 | 10 | 24 | -6 | 2
CCOc1ccccc1NC(=O)C1CCCCN1S(=O)(=O)c1ccccc1 (centres undefined) | x | x | -7 | x | 6 | 4
COc1cccc(OCCNC(=O)Nc2cc(F)c(F)cc2Cl)c1 | -2 | 6 | 25* | 29 | -2 | 2
COc1ccc(-n2cc(CNCCc3nc(C)cc(C)n3)c(-c3ccccc3Cl)n2)cc1 | -3 | -1 | 1 | 22 | 1 | 0
N#CC1=C(N)SC(N)=C(C#N)C1c1ccoc1 | 32* | 16 | x | 21 | x | x
CCOC(=O)c1cc(NC(=O)c2ccccc2)c(=O)oc1C(F)(F)F | x | x | 4 | -13 | 46* | -1
CCOC(=O)C1=C(C)C(c2ccc(OC)cc2)NC(=S)N1 (centres undefined) | 3 | 17* | 5 | 3 | 0 | 4
Cc1c(NC(=O)Nc2cccs2)cccc1[N+](=O)[O-] | -1 | 17* | -13 | -10 | 5 | 3
c1cc(CNc2ccc3c(c2)OCO3)ccn1 | -38 | -1 | 30* | -10 | -12 | -39
Cc1ccc(S(=O)(=O)Oc2ccc(N3C(=O)C4C5CCC(C5)C4C3=O)cc2)cc1 (centres undefined) | -1 | 1 | 24* | 38 | 1 | -3
O=C(Nc1nc(-c2ccccn2)cs1)c1ccc([N+](=O)[O-])o1 | -4 | 16 | 1 | 93* | -6 | 11
CC1CCC(NC(=O)CSc2nncn2C)CC1 (centres undefined) | x | x | 23* | x | -1 | 2
Cc1ccc(NC(=O)C(C)c2ccc(-c3ccccc3)c(F)c2)c(C)c1 (centres undefined) | 1 | 6 | 1 | 12 | -2 | 3
CCN(CC)C(=O)c1cccc(-c2csc(C(NC(C)=O)c3cccc(OC)c3)n2)c1 (centres undefined) | x | x | 22* | x | 2 | 3
